According to PubChem BioAssay (EPA / NIEHS):
Calls of active or inactive are those of the source. How the source made its calls: active means hit-call score of the fitted dose curve at least 0.9, where 1 is the maximum; inactive means score below 0.9.

Read-out: Transforming Growth Factor (TGFA), TGFA (gene 7039)
Experiment: LTEA_HepaRG_TGFA: Life Technologies and Expression Analysis (LTEA) Assay for Transforming Growth Factor (TGFA) using HepaRG (AID 2283532)
Conditions: mRNA level, 48 h; actives raise or lower the signal
Method: LTEA_HepaRG is a cell based, multiplexed-readout assay that uses HepaRG, a human liver cell line, with measurements taken at 48 hours after chemical dosing on a 96-well plate.LTEA_HepaRG_TGFA is one of 102 assay component(s) measured in the LTEA HepaRG cell culture assay. It is a marker of Cell proliferation, survival, death.Data from the assay component LTEA_HepaRG_TGFA was analyzed into 1 endpoint. This assay endpoint, LTEA_HepaRG_TGFA, was analyzed with bidirectional fitting relative to DMSO as the negative control and baseline of activity. Using a type of inducible reporter, measures of mRNA induction for gain or loss-of-signal activity can be used to understand regulation of transcription factor activity. To generalize the intended target to other relatable targets, this assay endpoint is annotated to the growth factor intended target family, where the subfamily is EGF-like domain.
A total of 1060 chemcials from the ToxCast library were tested in eight-point concentration-response experiments. Cell culture and cytotoxicity assays were conducted at Thermo Fisher Scientific's Custom Services facility (Madison, WI). A single lot of human HepaRG cells (Thermo Fisher Scientific, Frederick, MD) was used for the cell culture experiments. 96-well format collagen type I coated plates of human HepaRG cells were prepared using established methods. Briefly, cryopreserved HepaRG cells were thawed, plated at a density of approximately 100,000 cells/well in HepaRG Thaw, Plate, and General Purpose media (HPRG770, Thermo Fisher Scientific), and incubated for 48 hours. 0.5% DMSO was selected as vehicle control to balance the requisite need of DMSO in HepaRG cultures to maintain differentiation (for example, baseline metabolism, proportions of hepatocytes vs. cholangiocytes), while enabling further hepatic receptor pathway activation (for example, PXR and CAR) in response to chemical exposure. 48 hours after plating, the culture medium was replaced with HepaRG Serum-Free Incudtion Media. Cells were exposed to each test chemical in duplicate and maintained in CO2 incubators for another 48 hours. Chemical plates were thawed to room temperature and 200x concentrations of treatment groups were prepared. 8-point conentration-reponse curves were made with the highest exposure at 100 uM, followed by half-log dilutions, all in 0.5% DMSO. Each test plate contained variouse controls, induction positive controls (1mM phenobarbital), cytotoxicity positive controls ([…] aflatoxin B1), vehicle controls (0.5% DMSO), and total lysis controls (0.5% DMSO). Cell morphology images were taken using an Essen IncuCyte FLR automated microscope, with six 96-well plates imaged in about 24 minutes. Images were captured and exported and JPEG files. Spent culture media was transfered to black-well plates for the LDH assay, and remaining media was sorted at -80 C for later use. Cells were treated with RLT buffer and frozen until shipped for gene expression analysis. Total RNA was isolated from the cell suspension in 75 uL of Buffer RLT (Qiagen, Germantown, MD 20874) by Quintiles/Expression Analysis (Durham, NC) using a custom isolation procedure. Total RNA from each plate well was transferred to a preamplification plate. Fluidigm's 96.96 Dynamic ArrayTM (Fluidigm, Amsterdam, the Netherlands) technology was used for gene expression analyses by quantitative reverse transcription polymerase chain reaction (qRT-PCR, performed by Quintiles/Expression Analysis, Durham, NC)89. Standard TaqManTM Assays (Applied Biosystems/ThermoFisher Scientific, Foster City, CA) were used to assess the expression of 93 genes selected based on their selectivity and sensitivity to important hepatic receptors known to be modulated by environmental chemicals; importance in human hepatocyte functionality; and hepatotoxicity. […]

Compound | outcome | AC50
S=C1NCCN1 | inactive | –
CCOP(=O)(NC(C)C)Oc1ccc(SC)c(C)c1 (stereo not given) | inactive | –
Nc1c(Cl)cc([N+](=O)[O-])cc1Cl | inactive | –
C#CCC1=C(C)C(OC(=O)C2C(C=C(C)C)C2(C)C)CC1=O (stereo not given) | inactive | –
CN(C)C(=O)Nc1cccc(C(F)(F)F)c1 | inactive | –
CC(C)[C@H](C(=O)O[C@H](C#N)c1cccc(Oc2ccccc2)c1)c1ccc(Cl)cc1 | inactive | –
Cc1ccn2nc(S(=O)(=O)Nc3c(F)cccc3F)nc2n1 | inactive | –
CNC(=O)ON=C(SC)C(=O)N(C)C | inactive | –
CON=C(C(=O)OC)c1ccccc1CON=C(C)c1cccc(C(F)(F)F)c1 | inactive | –
Cc1nn(-c2cc(NS(C)(=O)=O)c(Cl)cc2Cl)c(=O)n1C(F)F | inactive | –
CNC(=O)Oc1cccc2c1OC(C)(C)O2 | inactive | –
COc1ccc(C(=CC(=O)N2CCOCC2)c2ccc(Cl)cc2)cc1OC | inactive | –
CCc1cccc(CC)c1N(COC)C(=O)CCl | inactive | –
C#CC(C)(C)NC(=O)c1cc(Cl)cc(Cl)c1 | inactive | –
CN(C)[C@@H]1C(=O)C(C(N)=O)=C(O)[C@@]2(O)C(=O)C3=C(O)c4c(O)cccc4[C@@](C)(O)[C@H]3[C@H](O)[C@@H]12 | inactive | –
CC(C)=CC1C(C(=O)OCN2C(=O)C3=C(CCCC3)C2=O)C1(C)C (stereo not given) | inactive | –
CCCCOC(=O)[C@@H](C)Oc1ccc(Oc2ccc(C#N)cc2F)cc1 | inactive | –
CCC(=NOC/C=C/Cl)C1=C(O)CC(C2CCOCC2)CC1=O (stereo not given) | inactive | –
CC(=NC#N)N(C)Cc1ccc(Cl)nc1 | inactive | –
C[N+]1(C)CCCCC1 | inactive | –

Compound | outcome | AC50
CC1=NNC(=O)N(/N=C/c2cccnc2)C1 | inactive | –
CN(C)NC(=O)CCC(=O)O | inactive | –
CCCOCC(=Nc1ccc(Cl)cc1C(F)(F)F)n1ccnc1 | – | 92.4 µM (active)
COP(=O)(OC)C(O)C(Cl)(Cl)Cl (stereo not given) | inactive | –
CCOP(=S)(OCC)SCCSCC | inactive | –
CCc1cccc(C)c1N(C(=O)CCl)C(C)COC (stereo not given) | inactive | –
CCNc1nc(Cl)nc(NC(C)(C)C#N)n1 | inactive | –
CCOC(=O)CC(SP(=O)(OC)OC)C(=O)OCC (stereo not given) | inactive | –
CCCSP(=O)(OCC)Oc1ccc(Br)cc1Cl (stereo not given) | inactive | –
CCCCSP(=O)(SCCCC)SCCCC | inactive | –
O=[N+]([O-])c1cc(C(F)(F)F)c(Cl)c([N+](=O)[O-])c1Nc1ncc(C(F)(F)F)cc1Cl | inactive | –
CCCOc1nn(C(=O)NS(=O)(=O)c2ccccc2C(=O)OC)c(=O)n1C | inactive | –
COP(=O)(NC(C)=O)SC (stereo not given) | inactive | –
CC(COc1ccc(Oc2ccccc2)cc1)Oc1ccccn1 (stereo not given) | inactive | –
CSc1nnc(C(C)(C)C)c(=O)n1N | inactive | –
O=C(O)c1cc(Oc2ccc(C(F)(F)F)cc2Cl)ccc1[N+](=O)[O-] | inactive | –
CCC(CC)Nc1c([N+](=O)[O-])cc(C)c(C)c1[N+](=O)[O-] | inactive | –
CCOP(=S)(OCC)Oc1ccc2c(C)c(Cl)c(=O)oc2c1 | inactive | –
COc1cc(OC)nc(Sc2cccc(Cl)c2C(=O)O)n1 | inactive | –
C[Si](Cn1cncn1)(c1ccc(F)cc1)c1ccc(F)cc1 | – | 65.1 µM (active)
